According to PubChem BioAssay (NCATS):
Several values for one entry are separate records, joined by “and”; a condition that tells them apart may be missing. Identical values can stand only once. Results filed as inconclusive are left out. Activity calls are given as the source filed them. Calls come from the whole dose curve; as a rule, active = well fitted curve in the direction sought with a large enough effect; inconclusive = small, poorly fitted or top-dose-only effect, or another doubt; inactive = no such curve, though single readings can be large; an effect the other way counts as inactive or inconclusive.

Columns and labels:
KB-3-1 = experiment: Cytotoxic Profiling of Annotated Libraries Using Quantitative High-Throughput Screening (AID 1296008); conditions: Five cell lines viability, CellTiter-Glo ATP luminescence, 48-72 h; max response: stronger effect = lower value; note: nearly all actives have a fitted effect of over 60% in size
How it was run: (§1)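 Cells exposed to compounds for 48 or 72 hr at 37 degrees Celsius. Viability read as ATP-coupled luminescence with CellTiter-Glo after 10 min at room temperature.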

NIH3T3 [1] = experiment: as above; conditions: Five cell lines viability, CellTiter-Glo ATP luminescence, 48-72 h; max response: stronger effect = lower value
How it was run: as §1

HACAT = experiment: qHTS assay to identify novel small-molecules to repurpose for Merkel cell carcinoma treatment (AID 1296009); conditions: MCC and control cell lines, CellTiter-Glo viability, 72 h; at 44.8 µM (top of the series) unless noted; note: nearly all actives have a fitted effect of over 60% in size
How it was run: (§2)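 Dose-response viability screen; 72 hr exposure at 37 degree celsius; CellTiter-Glo added, 10 min room temperature, luminescence read; RLUs scaled between no-cell and DMSO wells.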

MCC-13 = experiment: as above; conditions: MCC and control cell lines, CellTiter-Glo viability, 72 h; series mostly up to 46 µM
How it was run: as §2

MCC-26 = experiment: as above; conditions: MCC and control cell lines, CellTiter-Glo viability, 72 h; series mostly up to 46 µM
How it was run: as §2

MKL-1 = experiment: as above; conditions: MCC and control cell lines, CellTiter-Glo viability, 72 h; series mostly up to 46 µM
How it was run: as §2

MKL-2 = experiment: as above; conditions: MCC and control cell lines, CellTiter-Glo viability, 72 h; series mostly up to 46 µM
How it was run: as §2

C33A = experiment: Primary qHTS to identify gynecologic anti-cancer compounds using libraries of approved drugs and bioactive compounds (AID 1345084); conditions: Gynecologic cancer cell panel viability, ATPlite luminescence, 48 h; series mostly up to 57.5 µM; note: nearly all actives have a fitted effect of over 55% in size
How it was run: (§3)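 48 h compound exposure at 37 C, 5% CO2; five-point qHTS. ATPlite luminescence readout of cell ATP.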

CAOV3 = experiment: as above; conditions: Gynecologic cancer cell panel viability, ATPlite luminescence, 48 h; series mostly up to 57.5 µM
How it was run: as §3

CASKI = experiment: as above; conditions: Gynecologic cancer cell panel viability, ATPlite luminescence, 48 h; series mostly up to 57.5 µM
How it was run: as §3

Es-2 = experiment: as above; conditions: Gynecologic cancer cell panel viability, ATPlite luminescence, 48 h; series mostly up to 57.5 µM
How it was run: as §3

Hek293T [2] = experiment: as above; conditions: Gynecologic cancer cell panel viability, ATPlite luminescence, 48 h, control line for the selectivity index; series mostly up to 57.5 µM
How it was run: as §3

JEG-3 = experiment: as above; conditions: Gynecologic cancer cell panel viability, ATPlite luminescence, 48 h; series mostly up to 57.5 µM
How it was run: as §3

OV90 = experiment: as above; conditions: Gynecologic cancer cell panel viability, ATPlite luminescence, 48 h; series mostly up to 57.5 µM
How it was run: as §3

PA-1 = experiment: as above; conditions: Gynecologic cancer cell panel viability, ATPlite luminescence, 48 h; series mostly up to 57.5 µM
How it was run: as §3

NIH3T3 [3] = experiment: qHTS assay to identify novel small-molecules to repurpose for Merkel cell carcinoma treatment (AID 1296009); conditions: MCC and control cell lines, CellTiter-Glo viability, 72 h; at 44.8 µM (top of the series); note: nearly all actives have a fitted effect of over 60% in size
How it was run: as §2

UISO = experiment: as above; conditions: MCC and control cell lines, CellTiter-Glo viability, 72 h; series mostly up to 46 µM
How it was run: as §2

WaGa = experiment: as above; conditions: MCC and control cell lines, CellTiter-Glo viability, 72 h; series mostly up to 46 µM
How it was run: as §2

HeLa = experiment: Primary qHTS to identify gynecologic anti-cancer compounds using libraries of approved drugs and bioactive compounds (AID 1345084); conditions: Gynecologic cancer cell panel viability, ATPlite luminescence, 48 h; series mostly up to 57.5 µM; note: nearly all actives have a fitted effect of over 55% in size
How it was run: as §3

HEK293T [4] = experiment: qHTS assay to identify novel small-molecules to repurpose for Merkel cell carcinoma treatment (AID 1296009); conditions: MCC and control cell lines, CellTiter-Glo viability, 72 h; at 44.8 µM (top of the series) unless noted; note: nearly all actives have a fitted effect of over 60% in size
How it was run: as §2
% is set by controls: 0 for no effect and ±100 for the full control effect.

CCOC(=O)[C@H](CCc1ccccc1)N[C@@H](C)C(=O)N1[C@H](C(=O)O)C[C@H]2CCCC[C@@H]21
inactive: max response (KB-3-1) 8% and -12.5%

CCc1oc2ccccc2c1C(=O)c1cc(Br)c(O)c(Br)c1
inactive: max response (KB-3-1) -3.26% | max response (NIH3T3 [1]) -25.3% | outcome (HACAT) | Potency (MCC-13) | Potency (MCC-26) | Potency (MKL-1) | Potency (MKL-2) | Potency (C33A) | Potency (CAOV3) | Potency (CASKI) | Potency (Es-2) | Potency (Hek293T [2]) | Potency (JEG-3) | Potency (OV90) | Potency (PA-1)

CC(=C(CCOC(=O)C(C)C)SSC(CCOC(=O)C(C)C)=C(C)N(C=O)Cc1cnc(C)nc1N)N(C=O)Cc1cnc(C)nc1N
inactive: max response (KB-3-1) 1.98% | outcome (NIH3T3 [1]) | outcome (HACAT) | Potency (MCC-13) | Potency (MCC-26) | Potency (MKL-1) | outcome (NIH3T3 [3]) | Potency (UISO) | Potency (WaGa) | Potency (C33A) | Potency (CAOV3) | Potency (CASKI) | Potency (Es-2) | Potency (HeLa) | Potency (JEG-3) | Potency (OV90) | Potency (PA-1)

CN(C)CCOC(=O)C(c1ccccc1)C1(O)CCCC1 (stereo not given)
inactive: max response (KB-3-1) -12% | max response (NIH3T3 [1]) -1.59% | outcome (HACAT) | outcome (HEK293T [4]) | Potency (MCC-13) | Potency (MCC-26) | Potency (MKL-2) | Potency (UISO) | Potency (C33A) | Potency (CAOV3) | Potency (CASKI) | Potency (Es-2) | Potency (HeLa) | Potency (Hek293T [2]) | Potency (JEG-3) | Potency (OV90) | Potency (PA-1)

O=C1OC2(c3ccccc31)c1cc(Br)c(O)c(Br)c1Oc1c2cc(Br)c(O)c1Br
inactive: max response (KB-3-1) -24.7% | max response (NIH3T3 [1]) -4.74% | outcome (HACAT) | outcome (HEK293T [4]) | Potency (MCC-13) | Potency (MCC-26) | Potency (MKL-1) | Potency (MKL-2) | Potency (UISO) | Potency (WaGa) | Potency (C33A) | Potency (CAOV3) | Potency (CASKI) | Potency (Es-2) | Potency (HeLa) | Potency (Hek293T [2]) | Potency (JEG-3) | Potency (OV90) | Potency (PA-1)

CC1(COc2ccc(CC3SC(=O)NC3=O)cc2)CCCCC1 (stereo not given)
inactive: max response (KB-3-1) -1.45% | outcome (NIH3T3 [1]) | outcome (HACAT) | Potency (MCC-13) | Potency (MCC-26) | Potency (MKL-1) | Potency (MKL-2) | outcome (NIH3T3 [3]) | Potency (C33A) | Potency (CASKI) | Potency (Es-2) | Potency (HeLa) | Potency (Hek293T [2]) | Potency (JEG-3) | Potency (PA-1)

CO[C@]12C[C@@H](COC(=O)c3cncc(Br)c3)CN(C)[C@@H]1Cc1cn(C)c3cccc2c13
inactive: max response (KB-3-1) 9.31% | max response (NIH3T3 [1]) 0.842% | outcome (HACAT) | Potency (MCC-13) | Potency (MCC-26) | Potency (MKL-1) | Potency (MKL-2) | Potency (UISO) | Potency (WaGa) | Potency (C33A) | Potency (CAOV3) | Potency (CASKI) | Potency (Es-2) | Potency (HeLa) | Potency (Hek293T [2]) | Potency (JEG-3) | Potency (OV90) | Potency (PA-1)

CC(=O)Nc1ccc(OC(=O)c2ccccc2OC(C)=O)cc1
inactive: max response (KB-3-1) -4.86% | outcome (NIH3T3 [1]) | outcome (HACAT) | outcome (HEK293T [4]) | Potency (MCC-13) | Potency (MCC-26) | Potency (MKL-1) | Potency (MKL-2) | outcome (NIH3T3 [3]) | Potency (UISO) | Potency (WaGa) | Potency (C33A) | Potency (CAOV3) | Potency (CASKI) | Potency (Es-2) | Potency (HeLa) | Potency (Hek293T [2]) | Potency (JEG-3) | Potency (OV90) | Potency (PA-1)

O=C(NC1CCN(CCc2c[nH]c3ccccc23)CC1)c1ccccc1
inactive: max response (KB-3-1) -0.418% | max response (NIH3T3 [1]) -2.1% | outcome (HACAT) | Potency (MCC-13) | Potency (MCC-26) | Potency (MKL-1) | Potency (MKL-2) | Potency (UISO) | Potency (WaGa) | Potency (C33A) | Potency (CAOV3) | Potency (CASKI) | Potency (Es-2) | Potency (Hek293T [2]) | Potency (JEG-3) | Potency (OV90) | Potency (PA-1)

CCN(CC)CCOC(=O)C(Cc1cccc2ccccc12)CC1CCCO1 (stereo not given)
inactive: max response (KB-3-1) 13.9% | max response (NIH3T3 [1]) 3.27% | outcome (HACAT) | Potency (MCC-13) | Potency (MCC-26) | Potency (MKL-1) | Potency (MKL-2) | Potency (UISO) | Potency (WaGa) | Potency (C33A) | Potency (Es-2) | Potency (HeLa) | Potency (Hek293T [2]) | Potency (JEG-3) | Potency (PA-1)

CC(C)=CCOc1ccc(/C=C/C(=O)c2ccc(OCC=C(C)C)cc2OCC(=O)O)cc1
inactive: max response (KB-3-1) 1.11% | outcome (NIH3T3 [1]) | outcome (HACAT) | Potency (MCC-13) | Potency (MCC-26) | Potency (MKL-1) | Potency (MKL-2) | outcome (NIH3T3 [3]) | Potency (WaGa) | Potency (C33A) | Potency (CAOV3) | Potency (CASKI) | Potency (Es-2) | Potency (HeLa) | Potency (Hek293T [2]) | Potency (JEG-3) | Potency (OV90) | Potency (PA-1)

CC(=O)Nc1ccc(CC(=O)O)cc1
inactive: max response (KB-3-1) -17.4% | max response (NIH3T3 [1]) -0.623% | outcome (HACAT) | Potency (MCC-13) | Potency (MCC-26) | Potency (MKL-1) | Potency (MKL-2) | Potency (UISO) | Potency (WaGa) | Potency (C33A) | Potency (CAOV3) | Potency (CASKI) | Potency (Es-2) | Potency (HeLa) | Potency (Hek293T [2]) | Potency (JEG-3) | Potency (OV90) | Potency (PA-1)

COc1ccc(/C=N/NC(=O)c2ccncc2)cc1OC
inactive: max response (KB-3-1) 0.981% | max response (NIH3T3 [1]) -0.709% | outcome (HACAT) | Potency (MCC-13) | Potency (MCC-26) | Potency (MKL-1) | Potency (MKL-2) | Potency (UISO) | Potency (WaGa) | Potency (C33A) | Potency (CASKI) | Potency (Es-2) | Potency (HeLa) | Potency (Hek293T [2]) | Potency (JEG-3) | Potency (OV90) | Potency (PA-1)

CCCN(CCc1cccs1)[C@H]1CCc2c(O)cccc2C1
inactive: max response (KB-3-1) 5.8% | outcome (NIH3T3 [1]) | outcome (HACAT) | Potency (MCC-13) | Potency (MCC-26) | Potency (MKL-1) | Potency (MKL-2) | outcome (NIH3T3 [3]) | Potency (UISO) | Potency (C33A) | Potency (CAOV3) | Potency (CASKI) | Potency (Es-2) | Potency (HeLa) | Potency (Hek293T [2]) | Potency (JEG-3) | Potency (OV90) | Potency (PA-1)
